BoNT-F LC inh: inhibitors of Botulinum neurotoxin F light chain protease; Multiplex microsphere protease cleavage assay, flow cytometry; inhibition, % at 10 µM; 360,000 compounds, 0.22% hits; in the data active means inhibition above about 35%, passing the limit was not always enough; inconclusive means no clear call, values can overlap the other calls; further: plate controls were buffer without enzyme for full effect and enzyme alone for no effect
Anthrax LF prot: anthrax lethal factor protease inhibition; 360,000 compounds, 0.12% hits; P15917; multiplex microsphere protease cleavage assay, LF; inhibition, % at 10 µM; AID 588501; further: plate controls were buffer without enzyme for full effect and enzyme alone for no effect
Target sequence (P15917 whole entry, looked up): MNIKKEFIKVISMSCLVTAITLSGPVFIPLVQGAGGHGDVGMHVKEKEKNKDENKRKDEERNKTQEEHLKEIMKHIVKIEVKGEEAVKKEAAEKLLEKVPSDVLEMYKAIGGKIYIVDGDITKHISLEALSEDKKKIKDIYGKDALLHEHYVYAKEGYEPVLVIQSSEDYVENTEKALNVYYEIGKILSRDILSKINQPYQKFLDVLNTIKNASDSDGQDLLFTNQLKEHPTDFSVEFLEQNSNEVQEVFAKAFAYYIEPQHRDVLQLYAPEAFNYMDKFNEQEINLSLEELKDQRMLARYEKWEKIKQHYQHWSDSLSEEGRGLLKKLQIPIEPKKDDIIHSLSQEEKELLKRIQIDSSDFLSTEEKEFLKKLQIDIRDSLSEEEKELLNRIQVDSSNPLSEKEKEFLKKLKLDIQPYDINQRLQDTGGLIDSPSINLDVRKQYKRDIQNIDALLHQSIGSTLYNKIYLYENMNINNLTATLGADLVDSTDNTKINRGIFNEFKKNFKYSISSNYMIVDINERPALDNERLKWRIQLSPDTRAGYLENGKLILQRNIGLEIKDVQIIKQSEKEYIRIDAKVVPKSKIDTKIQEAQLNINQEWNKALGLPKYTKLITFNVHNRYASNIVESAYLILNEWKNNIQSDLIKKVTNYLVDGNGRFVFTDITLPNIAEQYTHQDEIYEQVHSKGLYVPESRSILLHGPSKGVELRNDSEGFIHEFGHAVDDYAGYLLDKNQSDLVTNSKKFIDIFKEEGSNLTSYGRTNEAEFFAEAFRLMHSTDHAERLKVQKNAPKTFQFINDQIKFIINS
BoNT-A LC inh2: inhibitors of Botulinum neurotoxin A light chain protease; AID 588499; 360,000 compounds, 0.17% hits; multiplex microsphere protease substrate cleavage, flow cytometry; inhibition, % at 10 µM; further: plate controls were buffer without enzyme for full effect and enzyme alone for no effect
Autofluor counter: compound fluorescence in toxin protease inhibitor counterscreen. compound autofluorescence counterscreen, microsphere flow cytometry; hits give high values. fluorescence intensity (test concentration not listed). 360,000 compounds, 3.1% hits. AID 624483; in the data active means fluorescence intensity above about 16000; inconclusive means no clear call, values can overlap the other calls
The depositor's hits bear a star; ? = inconclusive. Compounds with a hit are over-represented: about 3.5% of the library has one in this group of screens. Unless noted, no stated cut-off is given here; in the data, active means inhibition above about 30%; inconclusive means no clear call, values can overlap the other calls; inactive means below that.

SMILES | BoNT-F LC inh | Anthrax LF prot | BoNT-A LC inh2 | Autofluor counter
COc1ccc(NC(=O)COC(=O)c2cc(Cl)ccc2O)cc1S(=O)(=O)N1CCCCC1 | 1 | -3 | 2 | 7800
Cc1cccc(NC(=O)/C=C/c2ccc([N+](=O)[O-])s2)c1 | -6 | -1 | 1 | 2160
CC(C)Sc1nc(O)c(Cc2ccccc2)c(=O)[nH]1 | 4 | -2 | 2 | 20324*
CNC(=O)CSc1nnc(COc2ccc(Cl)cc2)n1CCOC | 4 | 1 | 2 | 22197*
O=C(NCCCN1CCC(Cc2ccccc2)CC1)C1CC(=O)N(C2CCCCCC2)C1 (stereo not drawn) | -3 | -3 | -1 | 20812*
O=C(CN(C(=O)c1csnn1)c1ccccc1C(F)(F)F)NCc1ccccc1 | -16 | -4 | -2 | 4058
Cc1ccc(NC(=O)c2c(C(F)(F)F)nn(C)c2Cl)cc1C | 3 | 3 | ? | 19260*
Cc1cc(=O)[nH]c(SCc2nc3ncccn3c2Br)n1 | -4 | -1 | -2 | 24282*
CC(=O)Nc1ccc(S(=O)(=O)N2CCOCC2)cc1 | 4 | -2 | 2 | 21279*
O=C1c2ccccc2C(=O)N1c1ccc(S(=O)(=O)N2CCCCC2)cc1 | ? | -18 | 1 | 3787
COc1ccc(N2CCC(CNC(=S)Nc3cc(C)cc(C)c3)C2)cc1 (stereo not drawn) | -40 | -27 | 0 | 5737
O=C(O)CCNC(=O)CCCn1nnc2ccccc2c1=O | -95 | -11 | -19 | 20247*
Cc1ccc2nc3c(cc(C(=O)NCC4CCCO4)c(=N)n3CC3CCCO3)c(=O)n2c1 (stereo not drawn) | 2 | 33* | 1 | 3882
COc1ccc(C(=O)Nn2c(SCC(=O)NC3CCCC3)nc3ccccc3c2=O)cc1 | 5 | 1 | 1 | 21985*
O=C(c1ccc(Cl)cc1Cl)c1ncc(C(F)(F)F)cc1Cl | 0 | -3 | -1 | 11676
CCOc1ccc(C(=O)Nc2ccc(NC(=O)c3ccco3)c(Cl)c2)cc1Br | 0 | -2 | ? | 22914*
Cc1cc2c(C)cc(=O)oc2c2c1NCCC2 | -7 | -2 | -6 | 25354*
Cc1ccc(NC(=O)C(C)OC(=O)/C=C/c2ccccc2)cc1S(=O)(=O)N1CCOCC1 (stereo not drawn) | 6 | 6 | -2 | 5936
O=C(COC(=O)CC1SC(N2CCCC2)=NC1=O)Nc1c(F)c(F)c(F)c(F)c1F (stereo not drawn) | 4 | -1 | 1 | 2571
Cn1c(SCCCC(=O)c2ccc(F)cc2)nnc1-c1ccncc1 | 2 | 1 | 0 | 3301
CCOC(=O)COc1ccc(Oc2nc(C)cc(OC)n2)nn1 | 4 | 0 | 4 | 21448*
CCCC(=O)N1CCC1(C)C(=O)Nc1cc(OC)c(OC)c(OC)c1 (stereo not drawn) | -3 | -3 | 0 | 3460
COc1ccccc1NS(=O)(=O)c1cc([N+](=O)[O-])ccc1N/N=C/c1c(C)[nH]c2ccccc12 | -62 | -28 | 5 | 16725*
COc1ccc(CCNC(=O)CSCC(=O)Nc2cc(S(C)(=O)=O)ccc2Cl)cc1 | -2 | -7 | 0 | 2959
CCCOc1ccc(N2C(=O)CC(N(C(=O)c3ccco3)c3ccc(OCCC)cc3)C2=O)cc1 (stereo not drawn) | -5 | -2 | ? | 16880*
SMILES | BoNT-F LC inh | Anthrax LF prot | BoNT-A LC inh2 | Autofluor counter
N#C/C(=C/c1ccc(N2CCCCC2)o1)C(=O)Nc1ccc2ccccc2c1 | 65* | 39* | 26 | 60126*
CCOC(=O)C1=CNS(=O)(=O)NC1c1ccc(C[C@H](NC(=O)CNC(=O)CCc2ccccc2)C(N)=O)cc1 (stereo partly drawn) | -4 | -4 | 0 | 2892
Clc1ccccc1-c1nn2c(COc3ccccc3)nnc2s1 | -7 | -2 | 0 | 10753
COC(CNS(=O)(=O)c1cc2c3c(c1)CCN3C(=O)CC2)OC | 1 | -1 | -1 | 5174
CSC1=NCCN1C(=O)c1c(-c2c(F)cccc2Cl)noc1C | ? | 1 | -2 | 3748
CC(C(=O)NC1CC1)c1ncc(C(F)(F)F)cc1Cl (stereo not drawn) | -3 | 2 | -1 | 4164
CCOC(=O)c1c(C)[nH]c(C(=O)OCC(=O)Nc2cc(Cl)ccc2OC)c1C | -5 | -5 | -3 | 16877*
COc1ccc(Cl)cc1NC(=O)CN(C)C(=O)c1cc2c(s1)CCCC2 | 7 | 0 | 4 | ?
Cn1c(=O)c2c(ncn2CC(=O)Nc2ccccc2)n(C)c1=O | -1 | 1 | 0 | 3256
O=C(CN1c2cccc3cccc(c23)S1(=O)=O)N1CCOCC1 | -2 | 3 | -1 | 16664*
COC(=O)[C@@H](NC(=O)NCc1cccs1)C(C)C | -1 | -5 | 3 | 18068*
O=C(COC(=O)CCC1CCCC1)Nc1ccc(Cl)cn1 | -1 | -1 | -1 | 17161*
O=C(c1cccc(C(F)(F)F)c1)N1CCCC1 | -5 | -3 | ? | 16789*
c1ccc(-c2nnc(-c3ccco3)n2-c2ccccc2)cc1 | 9 | -10 | -1 | 4185
Cc1cccc(CSc2nnc(NC(=O)c3ccco3)s2)c1 | -7 | -3 | -4 | 24019*
CC(C)(C)OC(=O)C[C@H]1C/C=C\C[C@H](CC(=O)NCCO)C(=O)N2CCC[C@@H]2COC1=O | 2 | -6 | 0 | 3793
CN1C(=O)NC(=O)C2(Cc3ccccc3N3CCOCC32)C1=O (stereo not drawn) | -6 | 3 | ? | 17659*
COc1ccc(NC(=O)CN2CCN(CC(=O)Nc3ccccc3OC)CC2)c(OC)c1 | -20 | 2 | -5 | 3927
CCOC(=O)c1c(N)sc2c(O)c(Br)ccc12 | -2 | -2 | 0 | 20732*
COc1ccc(CCNC(=O)CSc2nnc(Cn3c(=O)sc4ccccc43)n2C)cc1OC | -2 | 0 | ? | 24341*
Cc1ccc(-c2cc(C(=O)N3N=C(C(F)F)CC3(O)C(F)F)c3ccccc3n2)cc1C (stereo not drawn) | -12 | -5 | 1 | 10021
CCCn1c(=S)[nH]c2cc(C(=O)N3CCN(C)CC3)ccc2c1=O | 6 | -5 | 0 | 3515
Cc1ccc(C(=O)CCC2CCCCC2=O)cc1 (stereo not drawn) | 0 | 0 | ? | 19947*
O=C(CN1C(=O)c2ccccc2C1=O)Nc1sc2c(c1C(=O)NCC1CCCO1)CCC2 (stereo not drawn) | -1 | 0 | 0 | 22614*
CCCCCCC(=O)Nc1ccc(C(=O)N2CCCC2)cc1 | -4 | -6 | 0 | 11443
O=C(Nc1ccccc1Cl)N1CCN(c2ccc3nnc(-c4ccc(F)cc4)n3n2)CC1 | 7 | 0 | ? | 20523*

Screens deposited in PubChem by NMMLSC.
